Test results as given in PubChem BioAssay (NCI).
This is part of a sample that, as a whole, favours compounds with a hit. Of some 83,000 tested, about 20% had one in any assay.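 Compound tested at a single concentration for 48 hours in 96-well plates; a percent growth value below 10 was scored as active.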 Unmarked numbers belong to inactive results. Activity calls are given as the source filed them.

How the values were obtained:
Experiment in all cases: NCI-60 one-dose screen, 48 h (100 = growth as untreated, 0 = no growth, -100 = all killed)
Conditions in all cases: 10 µM unless noted
SK-MEL-2 melanoma = test system: SK-MEL-2 melanoma
EKVX NSCLC = test system: EKVX NSCLC
SN12C renal = test system: SN12C renal
UO-31 renal = test system: UO-31 renal
TK-10 renal = test system: TK-10 renal
ACHN renal = test system: ACHN renal
CAKI-1 renal = test system: CAKI-1 renal
A498 renal = test system: A498 renal
CCRF-CEM leukemia = test system: CCRF-CEM leukemia
MOLT-4 leukemia = test system: MOLT-4 leukemia

Compound	growth (SK-MEL-2 melanoma)	growth (EKVX NSCLC)	growth (SN12C renal)	growth (UO-31 renal)	growth (TK-10 renal)	growth (ACHN renal)	growth (CAKI-1 renal)	growth (A498 renal)	growth (CCRF-CEM leukemia)	growth (MOLT-4 leukemia)
Nc1nc2ncc(CCNc3ccc(C(=O)O)cc3)nc2c(=O)[nH]1	96.3%	120%	106%	86.6%	103%	110%	98.3%	120%	87.9%	75.5%
O=C1c2ccccc2C(=O)c2c1ccc1[nH]c(-c3cccs3)nc21	107%	71.7%	73.4%	58.6%	87.3%	66.5%	82%	96.5%	88.4%	70.1%
COc1ccc(NC2=C(Sc3nc(C)cc(C)n3)C(=O)N(Cc3ccccc3)C2=O)cc1Cl	96.5% [30 µM]	84.5% [30 µM]	91.8% [30 µM]	84.2% [30 µM]	111% [30 µM]	103% [30 µM]	95.7% [30 µM]	80.4% [30 µM]	54.6% [30 µM]	45% [30 µM]
Cc1cn2c(/C=C3/C(=O)Nc4c3ccc3ccccc43)c(C(F)(F)F)nc2s1	20%	44.4%	38.2%	34.7%	36.3%	48.5%	34.3%	0.919% (active)	16.4%	35.1%
COc1cc2c(cc1-c1c(C)noc1C)ncc1nc(C3CCOCC3)n([C@H](C)COC(F)F)c12	67%	50.4%	57%	15.7%	25.3%	34.6%	26.7%	-13.5% (active)	48.3%	46.6%
CSc1nc2c(c(=O)[nH]1)C1(C(=O)Nc3ccccc31)c1c(nc(SC)[nH]c1=O)N2	105%	108%	102%	87.1%	110%	103%	103%	116%	109%	108%
COc1ccc(C(=O)COc2ccc(/C=C3\COc4ccc(OC)cc4C3=O)cc2)cc1	68.1%	103%	100%	85.8%	105%	99.8%	99.1%	100%	7.46% (active)	55.5%
C#CCOc1ccc2ncnc(NCc3cccc(NC(=O)CCl)c3)c2c1	39.7% [8.25 µM]	65.6% [8.25 µM]	25.8% [8.25 µM]	84.9% [8.25 µM]	74.1% [8.25 µM]	39.5% [8.25 µM]	73.3% [8.25 µM]	77.9% [8.25 µM]	4.16% [8.25 µM] (active)	3.48% [8.25 µM] (active)
Cc1ccc(NC(=O)/C=C/c2ccccc2)c(C(N)=O)c1	67%	64.1%	53.1%	46.7%	92.9%	57.7%	6.55% (active)	53.8%	7.23% (active)	30.7%
CSc1nc(Nc2cccc(NC(=O)/C(C#N)=C/c3c(Cl)cccc3Cl)c2)c(C#N)c(-c2cccc([N+](=O)[O-])c2)n1	52.8%	56.7%	44.6%	33.7%	99.6%	57.9%	24.5%	73.5%	43.3%	23.9%
Cn1cc(-c2nonc2-c2cn(C)c3ccc(F)cc23)c2ccccc21	30.6%	47.6%	33.8%	26.9%	60.6%	38.7%	26.2%	-2.88% (active)	14.9%	15.9%
COc1cc2c(cc1-c1c(C)noc1C)ncc1nc(C3CCC(F)(F)CC3)n([C@H](C)COC(F)F)c12	65.7%	48.1%	51%	25.3%	27.1%	37.5%	35.4%	-22.8% (active)	50.3%	48.9%
Nc1ccc(S(=O)(=O)O)c2ccc(N=Nc3ccc(N=Nc4ccc(S(=O)(=O)O)cc4)c4ccccc34)c(O)c12	110%	124%	98.1%	55.8%	98.7%	101%	95.3%	98.8%	106%	80.2%
COc1cccc(Nc2nc(SC)nc(-c3cccc([N+](=O)[O-])c3)c2C#N)c1	96.3%	64.7%	68.8%	26.7%	75.8%	23.9%	60.1%	78.5%	99.6%	98.2%
NC(=O)c1cc(Cl)ccc1NC(=O)/C=C/c1ccccc1	57.7%	41%	49%	41.3%	45.1%	59.8%	56.5%	54.1%	3.8% (active)	28.4%
CCN=C1C=CC(=C(c2ccc(N)cc2)c2ccc(N(CC)CC)c(C)c2)C=C1	-15.3% (active)	10.6%	-14% (active)	3.22% (active)	15.4%	-2.24% (active)	14.1%	-26.5% (active)	-19.5% (active)	-4.13% (active)
O=C1NC(=S)NC(=O)C1CC(=O)n1c(-c2ccccc2)nc2ccccc21	110%	82.4%	95.8%	73.5%	143%	86.6%	77.2%	89%	110%	99.9%
CSc1nc(NCc2ccccc2)c(C#N)c(-c2cccc([N+](=O)[O-])c2)n1	102%	85.4%	93.2%	78.3%	124%	95.6%	75.4%	66.1%	99.7%	103%
O=C(NCCN1CCOCC1)Nc1ccc(-c2cc3c(Nc4ccc(Oc5cccc(C(F)(F)F)c5)c(Cl)c4)ncnc3s2)cc1	32%	20.8%	42.9%	-35.8% (active)	49.8%	11.8%	8.01% (active)	40.3%	3.33% (active)	-4.36% (active)
O=C1/C(=C/c2ccccc2)SC(=S)N1CCc1ccc(O)cc1	101%	91.9%	91.3%	65%	99.9%	93.9%	73.3%	92.1%	74.2%	88.6%
Cc1nn(-c2ccc(F)cc2)c2ncnc(Nc3ccc(NC(=O)Nc4ccc(Cl)c(C(F)(F)F)c4)cc3)c12	-7.22% (active)	43.9%	27.2%	40.1%	26.5%	3.49% (active)	12.4%	37.9%	28.9%	26.4%
O=C1CSC(=S)N1CCc1ccc(O)cc1	103%	97.8%	81.6%	60.3%	68.7%	91.4%	81.4%	97%	51.1%	93.4%
CCOc1cc2ncc(C#N)c(Nc3ccc(F)c(Cl)c3)c2cc1NC(=O)CC1CCSS1 (stereo not given)	-49.2% (active)	-55% (active)	-55.9% (active)	-92.4% (active)	-74.2% (active)	-90.7% (active)	-73.4% (active)	-53.7% (active)	-20.2% (active)	-47% (active)
Cc1ccc2c(C(C[N+](=O)[O-])c3ccco3)c(-c3ccccc3)[nH]c2c1 (stereo not given)	9.58% (active)	39.8%	39.1%	38.9%	64.2%	30.6%	23.8%	12.3%	14.4%	21%
COc1ccc(C(=O)COc2cccc(/C=C3\CSc4ccccc4C3=O)c2)cc1	-30.9% (active)	70.7%	29.6%	18%	-5.8% (active)	-35.8% (active)	-47.9% (active)	85.4%	-62.2% (active)	-65.7% (active)
O=C1NC(=S)N[C@H]1CC(=O)n1cnc2ccccc21	104%	90.5%	95.4%	75.5%	112%	95.3%	88.7%	80.3%	112%	108%
